Assay results as given in PubChem BioAssay (EPA / NIEHS).
Records with an inconclusive call do not appear. Active and inactive are the calls of the source. How the source made its calls: active means hit-call score of the fitted dose curve at least 0.9, where 1 is the maximum; inconclusive means response in the unintended direction; inactive means score below 0.9.

What was measured:
[1] = biological target: Adenosine receptor A1 (Bos taurus) (UniProt P28190); test: NVS_GPCR_bAdoR_NonSelective: NovaScreen (NVS) G Protein-Coupled Receptor Assay for bovine Adenosine Receptor (AdoR), Non-selective Binding (AID 2283244)
Procedure, shortened: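 Cell-free binding with membranes from bovine striatum: radioligand displaced by test chemical, read after 1 h by filtration and scintillation. Single-point 25 uM duplicate primary, 50 uM top concentration in follow-up curves, DMSO baseline.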

[2] = biological target: human Serotonin, 5-Hydroxytryptamine Receptor 2A (5HT2A), HTR2A (gene 3356) (UniProt P28223); test: NVS_GPCR_h5HT2A: NovaScreen (NVS) G Protein-Coupled Receptor Assay for human Serotonin, 5-Hydroxytryptamine Receptor 2A (5HT2A) (AID 2283249)
Procedure, shortened: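 Radioligand displacement on human cortex tissue extract, counted by filtration and scintillation 1.5 h post-dosing. Initial single-concentration screen at 25 uM in duplicate, concentration series in follow-up; DMSO as baseline.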

[3] = test system: guinea pig Muscarinic, Peripheral (Mperiperal) Receptor, Non-selective Binding, gene 100379235; test: NVS_GPCR_gMPeripheral_NonSelective: NovaScreen (NVS) G Protein-Coupled Receptor Assay for guinea pig Muscarinic, Peripheral (Mperiperal) Receptor, Non-selective Binding (AID 2283250)
Procedure, shortened: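 Screened in duplicate at 25 uM, hits retested in concentration series to 50 uM max, using bladder membrane radioligand displacement from guinea pig. Filtration and scintillation counting 1 h post-dose, fitted relative to DMSO.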

[4] = biological target: guinea pig Opioid, Kappa 1 Receptor (OpiateK), OPRK1 (gene 100135587) (UniProt P41144); test: NVS_GPCR_gOpiateK: NovaScreen (NVS) G Protein-Coupled Receptor Assay for guinea pig Opioid, Kappa 1 Receptor (OpiateK) (AID 2283252);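 further: active means reduced radioligand binding relative to DMSO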
Procedure, shortened: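 Radioligand binding to kappa opioid receptor in guinea pig cerebellar membranes, read by filtration and scintillation at 2 h. Compounds first tested in duplicate at 25 uM, then actives in concentration series; signal loss fitted against DMSO.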

[5] = biological target: human Serotonin, 5-Hydroxytryptamine Receptor 6 (5HT6), HTR6 (gene 3362) (UniProt P50406); test: NVS_GPCR_h5HT6: NovaScreen (NVS) G Protein-Coupled Receptor Assay for human Serotonin, 5-Hydroxytryptamine Receptor 6 (5HT6) (AID 2283253)
Procedure, shortened: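 Filter scintillation counting of radioligand displacement from HEK293-expressed 5HT6, 1 hour post-dose, with loss of signal relative to DMSO. Single 25 uM duplicates first, with concentration series for confirmation.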

[6] = biological target: human Serotonin, 5-Hydroxytryptamine Receptor 7 (5HT7), HTR7 (gene 3363) (UniProt P34969); test: NVS_GPCR_h5HT7: NovaScreen (NVS) G Protein-Coupled Receptor Assay for human Serotonin, 5-Hydroxytryptamine Receptor 7 (5HT7) (AID 2283255);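 further: hits reduce specific radioligand binding relative to DMSO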
Procedure, shortened: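 Filter-bound radioactivity counted after 1 h, with loss of specific radioligand binding fitted against DMSO. Membrane protein came from CHO cells expressing human 5HT7. Chemicals were tested first at 25 uM in duplicate, then in concentration series if active.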

[7] = biological target: human Adenosine A2a Receptor (AdoRA2a), ADORA2A (gene 135) (UniProt P29274); test: NVS_GPCR_hAdoRA2a: NovaScreen (NVS) G Protein-Coupled Receptor Assay for human Adenosine A2a Receptor (AdoRA2a) (AID 2283256)
Procedure, shortened: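 HEK293-derived receptor preparation, radioligand displacement, 1.5 h, filtration + scintillation read. Loss of bound signal scored vs DMSO. Single-point 25 uM in duplicate first, then concentration-response for actives.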

[8] = biological target: human Adrenergic, Alpha 2A Receptor (Adra2A), ADRA2A (gene 150) (UniProt P08913); test: NVS_GPCR_hAdra2A: NovaScreen (NVS) G Protein-Coupled Receptor Assay for human Adrenergic, Alpha 2A Receptor (Adra2A) (AID 2283257)
Procedure, shortened: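 Displacement of a specific radioligand from HT29 membrane protein was counted by filter scintillation after 1 h. Compounds were screened in duplicate at 25 uM, and actives were retested in concentration series. Fitting was positive-direction against DMSO.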

[9] = biological target: human Adrenergic, Beta 1 Receptor (Adrb1), ADRB1 (gene 153) (UniProt P08588); test: NVS_GPCR_hAdrb1: NovaScreen (NVS) G Protein-Coupled Receptor Assay for human Adrenergic, Beta 1 Receptor (Adrb1) (AID 2283258)
Procedure, shortened: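 Membranes/protein extracted from human neuroepithelioma cells, radioligand competition binding read by filtration and scintillation 2 h post-dose. Single 25 uM duplicate screen, then concentration-response follow-up; DMSO as negative control.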

[10] = biological target: human Adrenergic, Alpha 2c Receptor (Adra2C), ADRA2C (gene 152) (UniProt P18825); test: NVS_GPCR_hAdra2C: NovaScreen (NVS) G Protein-Coupled Receptor Assay for human Adrenergic, Alpha 2c Receptor (Adra2C) (AID 2283259)
Procedure, shortened: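 Screened first in duplicate at 25 uM, with actives then run as concentration series. Membranes from Sf9 cells were exposed for 1 h, and displacement of radioligand was counted after filtration, using DMSO as baseline.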

[11] = biological target: Beta-2 adrenergic receptor (Homo sapiens) (UniProt P07550); test: NVS_GPCR_hAdrb2: NovaScreen (NVS) G Protein-Coupled Receptor Assay for human Adrenergic, Beta 2 Receptor (Adrb2) (AID 2283261)
Procedure, shortened: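 Compounds screened in duplicate at 25 uM, then actives in concentration series. Human beta-2 receptor from CHO material, cell-free; radioligand displacement after 1 h measured by filtration and scintillation against DMSO baseline.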

[12] = biological target: human Dopamine Receptor D4.4 (DRD4.4), DRD4 (gene 1815) (UniProt P21917); test: NVS_GPCR_hDRD4.4: NovaScreen (NVS) G Protein-Coupled Receptor Assay for human Dopamine Receptor D4.4 (DRD4.4) (AID 2283264)
Procedure, shortened: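 Filter-binding assay with a tritiated or iodinated ligand, cell-free receptor prepared from CHO, 1 hour. Loss of bound radioactivity versus DMSO; single 25 uM duplicate screen, then concentration-response for actives.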

[13] = biological target: human Dopamine Receptor D2 (DRD2), DRD2 (gene 1813) (UniProt P14416); test: NVS_GPCR_hDRD2s: NovaScreen (NVS) G Protein-Coupled Receptor Assay for human Dopamine Receptor D2 (DRD2) (AID 2283266)
Procedure, shortened: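 Test compound (25 uM, duplicate in the primary screen; concentration series at follow-up) competed with radioligand for human DRD2 in CHO-derived membrane protein. Filter-based scintillation counting was done 1.5 hours after dosing, with loss of signal analysed against DMSO.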

[14] = biological target: human Adrenergic, Beta 3 Receptor (Adrb3), ADRB3 (gene 155) (UniProt P13945); test: NVS_GPCR_hAdrb3: NovaScreen (NVS) G Protein-Coupled Receptor Assay for human Adrenergic, Beta 3 Receptor (Adrb3) (AID 2283262)
Procedure, shortened: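 A cell-free filter binding assay read by scintillation counting, with displacement of a specific radioligand measured after 1 hour. The receptor source was SK-N-MC extracts (cells pretreated with isoproterenol and 8-bromo-cAMP). Compounds were first tested at 25 uM in duplicate and then in concentration series.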

[15] = biological target: human Endothelin Receptor Type A (ETA), EDNRA (gene 1909) (UniProt P25101); test: NVS_GPCR_hETA: NovaScreen (NVS) G Protein-Coupled Receptor Assay for human Endothelin Receptor Type A (ETA) (AID 2283265)
Procedure, shortened: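 Binding of radioligand to membrane protein extracted from SH-SY5Y cells was read by filtration and scintillation after 3 h. Compounds were screened at 25 uM in duplicate, with hits followed up in singleton concentration series to 50 uM.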

Chain of human Serotonin, 5-Hydroxytryptamine Receptor 2A (5HT2A), HTR2A (gene 3356) (P28223 whole entry, looked up): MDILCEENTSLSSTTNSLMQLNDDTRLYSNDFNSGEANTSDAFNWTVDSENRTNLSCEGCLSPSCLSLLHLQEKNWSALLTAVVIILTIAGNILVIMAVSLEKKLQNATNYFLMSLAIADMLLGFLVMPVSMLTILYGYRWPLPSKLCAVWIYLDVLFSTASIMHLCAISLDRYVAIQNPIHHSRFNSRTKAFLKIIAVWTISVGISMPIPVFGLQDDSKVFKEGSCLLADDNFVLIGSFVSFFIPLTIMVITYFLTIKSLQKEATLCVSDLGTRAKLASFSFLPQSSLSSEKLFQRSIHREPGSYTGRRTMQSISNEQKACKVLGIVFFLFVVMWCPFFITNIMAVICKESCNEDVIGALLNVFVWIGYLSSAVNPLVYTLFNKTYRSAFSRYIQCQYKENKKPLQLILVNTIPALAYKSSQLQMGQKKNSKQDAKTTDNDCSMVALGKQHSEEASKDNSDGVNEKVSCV
Chain of human Serotonin, 5-Hydroxytryptamine Receptor 7 (5HT7), HTR7 (gene 3363) (P34969 whole entry, looked up): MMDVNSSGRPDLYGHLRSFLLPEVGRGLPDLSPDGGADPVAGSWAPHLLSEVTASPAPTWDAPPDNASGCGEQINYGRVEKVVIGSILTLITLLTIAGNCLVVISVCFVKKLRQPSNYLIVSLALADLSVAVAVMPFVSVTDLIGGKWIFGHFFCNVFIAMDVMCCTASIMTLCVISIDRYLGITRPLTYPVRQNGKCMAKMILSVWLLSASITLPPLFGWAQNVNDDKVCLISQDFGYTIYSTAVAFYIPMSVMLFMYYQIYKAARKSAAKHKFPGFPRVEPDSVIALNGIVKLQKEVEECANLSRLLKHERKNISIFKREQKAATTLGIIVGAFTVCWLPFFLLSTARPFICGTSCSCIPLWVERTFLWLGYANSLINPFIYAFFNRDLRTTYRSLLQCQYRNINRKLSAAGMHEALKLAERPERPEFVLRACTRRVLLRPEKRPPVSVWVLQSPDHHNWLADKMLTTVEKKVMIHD
Chain of human Adrenergic, Alpha 2A Receptor (Adra2A), ADRA2A (gene 150) (P08913 whole entry, looked up): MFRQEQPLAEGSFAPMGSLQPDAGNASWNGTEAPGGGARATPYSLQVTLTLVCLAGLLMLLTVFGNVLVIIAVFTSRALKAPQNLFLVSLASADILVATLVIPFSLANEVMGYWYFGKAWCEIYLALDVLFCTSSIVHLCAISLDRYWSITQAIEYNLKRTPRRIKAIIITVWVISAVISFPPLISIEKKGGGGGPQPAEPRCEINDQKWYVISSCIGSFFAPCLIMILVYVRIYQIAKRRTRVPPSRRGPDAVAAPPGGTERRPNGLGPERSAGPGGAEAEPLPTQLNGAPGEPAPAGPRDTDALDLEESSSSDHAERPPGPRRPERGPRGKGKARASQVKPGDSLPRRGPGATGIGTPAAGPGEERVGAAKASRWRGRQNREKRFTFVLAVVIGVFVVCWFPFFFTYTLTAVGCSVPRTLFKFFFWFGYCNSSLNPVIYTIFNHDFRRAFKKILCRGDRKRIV
Chain of human Dopamine Receptor D2 (DRD2), DRD2 (gene 1813) (P14416 whole entry, looked up): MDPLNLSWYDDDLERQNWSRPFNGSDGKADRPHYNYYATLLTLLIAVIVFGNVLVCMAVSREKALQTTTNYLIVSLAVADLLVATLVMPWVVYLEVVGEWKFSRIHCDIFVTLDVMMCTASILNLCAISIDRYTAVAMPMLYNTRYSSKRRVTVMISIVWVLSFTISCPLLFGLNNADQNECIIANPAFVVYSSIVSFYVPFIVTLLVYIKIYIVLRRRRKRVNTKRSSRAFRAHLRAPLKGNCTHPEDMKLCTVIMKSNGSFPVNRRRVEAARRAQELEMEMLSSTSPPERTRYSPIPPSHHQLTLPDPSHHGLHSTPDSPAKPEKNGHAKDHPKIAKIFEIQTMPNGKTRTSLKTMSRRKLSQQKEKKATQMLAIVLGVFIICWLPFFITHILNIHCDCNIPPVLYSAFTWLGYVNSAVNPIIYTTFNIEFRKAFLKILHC
Chain of human Adrenergic, Beta 1 Receptor (Adrb1), ADRB1 (gene 153) (P08588 whole entry, looked up): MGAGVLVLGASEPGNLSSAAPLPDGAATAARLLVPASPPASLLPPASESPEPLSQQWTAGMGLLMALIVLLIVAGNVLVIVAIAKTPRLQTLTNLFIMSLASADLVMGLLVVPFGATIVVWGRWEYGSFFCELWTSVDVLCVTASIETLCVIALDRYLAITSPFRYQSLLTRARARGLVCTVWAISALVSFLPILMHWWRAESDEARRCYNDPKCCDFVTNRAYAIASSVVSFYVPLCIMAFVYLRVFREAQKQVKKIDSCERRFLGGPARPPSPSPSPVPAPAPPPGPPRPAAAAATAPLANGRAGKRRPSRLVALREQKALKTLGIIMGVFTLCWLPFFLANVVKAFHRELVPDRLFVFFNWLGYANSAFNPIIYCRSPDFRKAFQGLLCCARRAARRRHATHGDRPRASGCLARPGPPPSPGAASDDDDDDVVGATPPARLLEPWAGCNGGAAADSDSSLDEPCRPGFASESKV
Chain of human Adrenergic, Beta 3 Receptor (Adrb3), ADRB3 (gene 155) (P13945 whole entry, looked up): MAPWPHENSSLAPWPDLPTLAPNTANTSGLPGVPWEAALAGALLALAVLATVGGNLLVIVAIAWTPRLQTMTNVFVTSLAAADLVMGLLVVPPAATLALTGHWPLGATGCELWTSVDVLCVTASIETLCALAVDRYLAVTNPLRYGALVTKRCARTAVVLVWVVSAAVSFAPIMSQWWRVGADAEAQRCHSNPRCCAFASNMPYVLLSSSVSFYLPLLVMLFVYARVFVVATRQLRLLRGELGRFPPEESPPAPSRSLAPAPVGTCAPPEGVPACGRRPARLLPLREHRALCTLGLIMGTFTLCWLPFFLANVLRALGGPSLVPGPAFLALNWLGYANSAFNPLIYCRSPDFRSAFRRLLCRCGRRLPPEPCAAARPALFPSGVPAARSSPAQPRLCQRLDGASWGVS
Chain of Adenosine receptor A1 (Bos taurus) (P28190 whole entry, looked up): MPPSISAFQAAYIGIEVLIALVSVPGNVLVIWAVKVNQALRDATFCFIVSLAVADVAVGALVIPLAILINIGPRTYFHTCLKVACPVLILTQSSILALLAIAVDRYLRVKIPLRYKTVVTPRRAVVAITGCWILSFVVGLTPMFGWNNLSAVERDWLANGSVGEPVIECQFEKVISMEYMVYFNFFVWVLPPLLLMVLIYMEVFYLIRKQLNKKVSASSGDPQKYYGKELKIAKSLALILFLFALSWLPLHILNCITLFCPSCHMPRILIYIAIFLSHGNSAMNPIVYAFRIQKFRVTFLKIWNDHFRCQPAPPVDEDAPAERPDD
Chain of human Adenosine A2a Receptor (AdoRA2a), ADORA2A (gene 135) (P29274 whole entry, looked up): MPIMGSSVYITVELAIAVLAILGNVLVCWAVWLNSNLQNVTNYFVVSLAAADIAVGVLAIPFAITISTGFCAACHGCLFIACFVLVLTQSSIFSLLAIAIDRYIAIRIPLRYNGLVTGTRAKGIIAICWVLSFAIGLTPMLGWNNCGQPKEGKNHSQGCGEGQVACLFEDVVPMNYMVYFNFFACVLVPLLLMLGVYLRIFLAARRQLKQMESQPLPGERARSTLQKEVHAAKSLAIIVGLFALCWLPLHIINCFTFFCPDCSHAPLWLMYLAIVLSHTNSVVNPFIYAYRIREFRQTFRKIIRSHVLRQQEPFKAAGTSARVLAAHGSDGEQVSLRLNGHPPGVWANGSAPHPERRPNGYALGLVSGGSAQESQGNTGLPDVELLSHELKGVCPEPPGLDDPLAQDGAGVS
Chain of Beta-2 adrenergic receptor (Homo sapiens) (P07550 whole entry, looked up): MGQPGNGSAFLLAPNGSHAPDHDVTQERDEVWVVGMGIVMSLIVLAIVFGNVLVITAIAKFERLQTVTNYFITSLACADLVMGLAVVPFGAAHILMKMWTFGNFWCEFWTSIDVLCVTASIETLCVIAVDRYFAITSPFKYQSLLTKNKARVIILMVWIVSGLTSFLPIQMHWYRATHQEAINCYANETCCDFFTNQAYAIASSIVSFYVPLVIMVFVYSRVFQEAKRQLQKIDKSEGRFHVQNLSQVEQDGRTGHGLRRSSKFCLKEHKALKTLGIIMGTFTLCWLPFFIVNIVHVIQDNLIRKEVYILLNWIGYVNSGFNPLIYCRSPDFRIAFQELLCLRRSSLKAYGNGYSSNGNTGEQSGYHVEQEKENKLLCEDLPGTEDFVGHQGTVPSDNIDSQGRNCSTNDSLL
Chain of guinea pig Opioid, Kappa 1 Receptor (OpiateK), OPRK1 (gene 100135587) (P41144 whole entry, looked up): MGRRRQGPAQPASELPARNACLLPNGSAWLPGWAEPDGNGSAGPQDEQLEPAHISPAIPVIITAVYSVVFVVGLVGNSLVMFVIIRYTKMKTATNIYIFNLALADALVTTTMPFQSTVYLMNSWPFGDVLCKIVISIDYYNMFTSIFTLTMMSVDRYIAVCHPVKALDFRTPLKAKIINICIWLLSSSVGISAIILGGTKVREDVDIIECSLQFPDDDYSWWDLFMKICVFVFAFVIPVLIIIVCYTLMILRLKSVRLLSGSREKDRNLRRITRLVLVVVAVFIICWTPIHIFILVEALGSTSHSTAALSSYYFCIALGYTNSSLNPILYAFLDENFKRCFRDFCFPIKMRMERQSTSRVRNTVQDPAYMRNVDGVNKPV
Chain of human Dopamine Receptor D4.4 (DRD4.4), DRD4 (gene 1815) (P21917 whole entry, looked up): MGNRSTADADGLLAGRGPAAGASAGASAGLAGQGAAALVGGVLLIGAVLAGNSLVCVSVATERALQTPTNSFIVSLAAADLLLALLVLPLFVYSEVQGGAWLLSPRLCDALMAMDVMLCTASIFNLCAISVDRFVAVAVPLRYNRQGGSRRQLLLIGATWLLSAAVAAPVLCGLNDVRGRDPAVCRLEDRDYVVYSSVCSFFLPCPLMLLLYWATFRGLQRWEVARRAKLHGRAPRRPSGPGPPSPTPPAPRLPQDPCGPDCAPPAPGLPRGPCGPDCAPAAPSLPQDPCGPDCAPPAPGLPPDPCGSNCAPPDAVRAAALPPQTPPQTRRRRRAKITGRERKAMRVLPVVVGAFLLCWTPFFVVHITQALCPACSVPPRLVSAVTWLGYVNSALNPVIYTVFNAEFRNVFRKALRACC

Q: `Cn1c(=O)c2c(ncn2C)n(C)c1=O` was tested. Which AC50 [1] did it give?
A: The AC50 was 25 µM (active).

Q: Which AC50 [2] does the source give for `Cc1[nH]cnc1C[C@H]1CCc2c(C)c3ccccc3n2C1=O` here?
A: Its AC50 is 1.45 µM (active).

Q: And the AC50 [3]?
A: Its AC50 is 10.5 µM (active).

Q: And the outcome [4]?
A: The outcome was “inactive”.

Q: What about the AC50 [5] of the same compound?
A: The AC50 was 0.399 µM (active).

Q: What about the AC50 [6] of the same compound?
A: Its AC50 is 3.82 µM (active).

Q: What about the AC50 [7] of the same compound?
A: Its AC50 is 22.2 µM (active).

Q: And the AC50 [8]?
A: The AC50 was 0.56 µM (active).

Q: And the AC50 [9]?
A: Its AC50 is 1.04 µM (active).

Q: And the AC50 [10]?
A: The AC50 was 5.39 µM (active).

Q: What about the AC50 [11] of the same compound?
A: The AC50 was 1.39 µM (active).

Q: What about the AC50 [12] of the same compound?
A: The AC50 was 18.4 µM (active).

Q: And the AC50 [13]?
A: Its AC50 is 0.979 µM (active).

Q: For `CCOC(=O)COc1ccc2c(c1)CC(NCC(O)c1cccc(Cl)c1)CC2` (centres undefined), which AC50 [2] is on record?
A: Its AC50 is 12.1 µM (active).

Q: What about the AC50 [3] of the same compound?
A: Its AC50 is 22.9 µM (active).

Q: What about the AC50 [6] of the same compound?
A: Its AC50 is 22.9 µM (active).

Q: And the AC50 [8]?
A: Its AC50 is 7.53 µM (active).

Q: And the AC50 [9]?
A: The AC50 was 3.33 µM (active).

Q: And the AC50 [10]?
A: Its AC50 is 3.81 µM (active).

Q: What about the AC50 [11] of the same compound?
A: The AC50 was 0.0827 µM (active).

Q: What about the AC50 [14] of the same compound?
A: The AC50 was 17.9 µM (active).

Q: What about the AC50 [12] of the same compound?
A: Its AC50 is 22.9 µM (active).

Q: And the outcome [15]?
A: The outcome was “inactive”.

Q: And the AC50 [13]?
A: The AC50 was 2.33 µM (active).

Q: With `Cc1ccc(C)c(O)c1` as the compound, how does the outcome [1] read?
A: The outcome was “inactive”.

Q: Which AC50 [4] does the source give for `CN(C)c1ccc(N=NS(=O)(=O)O)cc1` here?
A: Its AC50 is 8.61 µM (active).

Q: `CCC(C)(C)C(=O)O[C@H]1C[C@@H](C)C=C2C=C[C@H](C)[C@H](CC[C@@H]3C[C@@H](O)CC(=O)O3)[C@H]21` was tested. Which AC50 [6] did it give?
A: The AC50 was 11.8 µM (active).

Q: And the outcome [13]?
A: Its outcome is “inactive”.

Q: With `CC/C(=C\C(=N/O)C(N)=O)C(C)[N+](=O)[O-]` (centres undefined) as the compound, how does the outcome [2] read?
A: The outcome was “inactive”.

Q: What about the outcome [14] of the same compound?
A: The outcome was “inactive”.

Q: What does the source list for `CCN(C(=O)c1cc(C)cc(OC[C@H](C)Nc2ccncc2)c1)C(C)C`?
A: outcome [2]: inactive; AC50 [8]: 7.91 µM (active)

Q: `Oc1ccc2c(c1)-c1ccccc1C2` was tested. Which outcome [6] did it give?
A: The outcome was “inactive”.

Q: And the AC50 [7]?
A: Its AC50 is 25 µM (active).
